The target in experiment [1] is Cytochrome P450 3A4 (Homo sapiens) (UniProt P08684). Put plainly: qHTS Assay for Inhibitors and Substrates of Cytochrome P450 3A4 (AID 884). Further: on the % scale 0 is the no-effect control and ±100 the full control effect; nearly all actives have a fitted effect of over 50% in size. The procedure, abridged:
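Luminescent readout of luciferin produced by CYP3A4 (20 nM) dealkylation of Luciferin-PPXE, 25 uM (its KM). NADPH-driven reaction ran 60 min at RT after 10 min compound preincubation; data scaled to 57 uM ketoconazole as 100% inhibition.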
For orientation: In qHTS, concentration-response curves come from the screen itself.

A short description of experiment [2]: qHTS Assay for Lipid Storage Modulators (AID 1519; calls by dose curve). The conditions noted are these: Drosophila S3 cells, BODIPY lipid droplet/cell ratio, laser cytometry, cells loaded with oleic acid. The procedure, abridged: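 Cells seeded at 5,000 per well were treated with compounds over a concentration series and loaded with oleic acid (400 uM, as added). Lipid droplet fluorescence (488 nm excitation, 500-530 nm channel) was read by laser-scanning cytometry and normalized to 20 uM Triacsin C.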

Experiment [3] addresses Ubiquitin carboxyl-terminal hydrolase 1 (Homo sapiens) (UniProt O94782). Put plainly: Inhibitors of USP1/UAF1: Pilot qHTS (AID 504865).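 Further: rhodamine fluorescence freed from ubiquitin-rhodamine substrate followed over time; top concentration of the series differs between compounds; on the % scale 0 is the no-effect control and ±100 the full control effect; nearly all actives have a fitted effect of over 35% in size.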 The procedure, abridged:
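1nM USP1/UAF1 + cpd, 15 min RT; start w/ Ub-Rho 150nM final; kinetic FL 480/540 nm, 6 reads q60 s. Buffer 50mM HEPES pH 7.8, 0.5mM EDTA, 1mM TCEP, 0.01% Tween-20, 0.1 mg/ml BSA.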

For experiment [4], the target named is Furin (Homo sapiens) (UniProt P09958). Put plainly: Furin counterscreen qHTS for Zika virus inhibitors (AID 1347149).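 Further: purified recombinant full-length human furin enzyme at 5 nM; fluorescence gain from furin cutting a BOC-RVRR-AMC peptide substrate over 15 min; top concentration of the series differs between compounds; plate controls were no-inhibitor control for no effect and no-enzyme control for full effect; nearly all actives have a fitted effect of over 70% in size.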 The procedure, abridged:
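Counterscreen measures cleavage of 2 microM BOC-RVRR-AMC, below its ~15 microM Km, by 5 nM full-length human furin at pH 7.0 after a 15-min compound preincubation. Inhibition derives from the 15-min fluorescence increase at 37C.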
In general terms: The purpose of a counterscreen is to sort out artefacts and off-target activity.

In experiment [5] the test system is Zika virus NS2B-NS3 protease (unlinked). Put plainly: Optimization of GU AMC qHTS for Zika virus inhibitors: Unlinked NS2B-NS3 protease assay (AID 1347151).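 Further: 0% = no-inhibitor control and -100% = no-enzyme control; nearly all actives have a fitted effect of over 80% in size.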 The gist of the method:
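Fluorescence read-out (340 nm ex / 450 nm em) of AMC peptide cleavage, taken immediately and after 15 min at room temperature (~20% conversion). Enzyme was the unlinked NS2B–NS3 complex at 25 nM in Tris pH 8.0 buffer.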

Experiment [6] is described as follows: Vero cells viability qHTS for Zika virus inhibitors (AID 1347167). Further: on the % scale 0 is the no-effect control and ±100 the full control effect. The gist of the method:
(§1)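 qHTS titration; 24-48 h compound exposure, 37 degrees C/5% CO2; DMEM, 4% FBS; CellTiter Glo ATP luminescence.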

Experiment [7] can be described thus: Tertiary RLuc qRT-PCR qHTS assay for Zika virus inhibitors (AID 1347169). Further: nearly all actives have a fitted effect of over 55% in size. Further: potency means the concentration at half of the fitted maximal effect. The procedure, abridged:
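Luminescence read-out: live-cell Renilla luciferase substrate applied to infected Vero cells, signal measured after 1-1.5 hrs. Cells had received compound before ZIKV-RLuc (Cambodian strain, MOI 1-2) infection and were incubated 48-72 hrs at 37 degrees C.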
(Quantitative PCR measures a nucleic acid by following its amplification.)

In experiment [8] the target is Estrogen receptor (Homo sapiens) (UniProt P03372). Nature of the experiment: qHTS assay for small molecule antagonists of estrogen receptor alpha signaling (AID 588513; active means well fitted curve in the direction sought with a large enough effect in the signal ratio, with a control signal flat, not every such curve was filed as active; the % refers to the signal ratio; further: on the % scale 0 is the no-effect control and ±100 the full control effect). The procedure, abridged:
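Beta-lactamase reporter, antagonist mode, HEK 293 GripTite cells; 0.5nM E2 stimulus, 18 h, 37 C; CCF4 dye 2 h RT; fluorescence. IC50 and efficacy from Hill fits, normalized to E2 and DMSO.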

Experiment [9] concerns the target Peroxisome proliferator-activated receptor gamma (Homo sapiens) (UniProt P37231). Nature of the experiment: qHTS assay for small molecule agonists of peroxisome proliferator-activated receptor gamma signaling (AID 588536; active means well fitted curve in the direction sought with a large enough effect in the signal ratio, with a control signal flat, not every such curve was filed as active; the % refers to the signal ratio;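 further: 0% = DMSO basal wells and 100% = rosiglitazone at 2 µM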). The procedure, abridged:
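Compound treatment: 16 h, 37 C, HEK293 GeneBLAzer cells. Detection: CCF4, 2 h RT. Values: Hill-fit EC50, efficacy as % of 2 uM rosiglitazone.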

The target is the same in experiment [10]. Put plainly: qHTS assay for small molecule antagonists of peroxisome proliferator-activated receptor gamma signaling (AID 588537; active means well fitted inhibition curve with a large enough effect in the signal ratio, with a control signal flat, not every such curve was filed as active; the % refers to the signal ratio;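 further: reporter cells co-stimulated with 50 nM rosiglitazone agonist during compound treatment; % of control where 0% means no effect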). The procedure, abridged:
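Read-out: CCF4 fluorescence (ex 405, em 460/530 nm) after 2 h at RT. Cells were HEK293 carrying a UAS-bla reporter and treated 16 h at 37 C with compound plus rosiglitazone (50 nM final). Normalized to rosiglitazone and DMSO.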

Experiment [11] addresses Vitamin D3 receptor (Homo sapiens) (UniProt P11473). Nature of the experiment: qHTS assay for small molecule antagonists of vitamin D receptor signaling (AID 588541; calls by dose curve;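 further: receptor activated by calcitriol during compound treatment; on the % scale 0 is the no-effect control and ±100 the full control effect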). The gist of the method:
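VDR-UAS-bla HEK293T cells in 2% charcoal-stripped FBS were stimulated with 1-alpha,25-dihydroxyvitamin D3 (3 nM final) plus compound for 16 h at 37 C. The beta-lactamase CCF4 readout was normalized to 50 nM agonist and DMSO, and Hill fits gave IC50.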

Experiment [12] has the same target. Nature of the experiment: qHTS assay for small molecule agonists of vitamin D receptor signaling (AID 588543; calls by dose curve;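 further: 0% = DMSO basal and 100% = reference agonist control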). The procedure, abridged: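 β-lactamase reporter, VDR-UAS-bla HEK293T, agonist mode. Cells plated 5 h at 37 °C, compound titration 16 h at 37 °C, CCF4 dye 2 h RT, ratio 460/530 nm. Hill fit → EC50, efficacy vs 50 nM 1α,25-(OH)2D3.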
Experiment [13] in a line: qHTS assay for small molecule agonists of retinoid X receptor alpha signaling (AID 588544; calls by dose curve;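 on activation: 0% = DMSO basal wells and 100% = reference agonist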). The following applies: HEK293T RXRa-UAS-bla, beta-lactamase reporter, 18 h; 530 nm emission.
The target of experiment [14] is Retinoic acid receptor RXR-alpha (Homo sapiens) (UniProt P19793). The description is as above.
The target in experiment [15] is Thyroid hormone receptor beta (Homo sapiens) (UniProt P10828). Put plainly: qHTS assay for small molecule agonists of thyroid hormone receptor beta signaling (AID 588545; calls by dose curve;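 further: 0% = DMSO only and 100% = 10 nM T3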). The gist of the method:
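Efficacy and EC50 values derive from Hill fits of qHTS titration data, normalized to 10 nM T3 and DMSO-only wells. HEK 293 reporter cells were stimulated for 18 hrs at 37 C, with beta-lactamase activity measured by CCF4 fluorescence.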

A short description of experiment [16]: qHTS assay for small molecule antagonists of retinoid X receptor alpha signaling (AID 588546; active means well fitted inhibition curve with a large enough effect in the signal ratio, with a control signal flat, not every such curve was filed as active; the % refers to the signal ratio;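 further: cells stimulated with 9-cis-retinoic acid as agonist; on the % scale 0 is the no-effect control and ±100 the full control effect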). The following applies: HEK293T RXRa-UAS-bla, beta-lactamase ratio, antagonist mode; measured here: W530 green channel, cytotoxicity proxy. The gist of the method: (§2)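 Beta-lactamase reporter inhibition, read as CCF4 fluorescence ratio (ex 405, em 460/530 nm) after 2 h at RT. HEK293T UAS-bla cells, 2500/well, were stimulated with 9-cis-RA at 500 or 100 nM final alongside test compound for 18 h at 37 C.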

For experiment [17], the target named is Retinoic acid receptor RXR-alpha (Homo sapiens) (UniProt P19793). The experiment is described as above. The following applies: HEK293T RXRa-UAS-bla, beta-lactamase ratio, antagonist mode. The procedure, abridged: as §2
A short description of experiment [18]: qHTS assay for small molecule agonists of the antioxidant response element (ARE) signaling pathway (AID 651741; active means well fitted activation curve with a large enough effect in the signal ratio; the % refers to the signal ratio; further: % of control where 0% means no effect). The gist of the method:
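HepG2 ARE-bla reporter cells, 2,000/well; 5 h settle at 37 C/5% CO2; compound pin transfer (23 nL, DMSO); 16 h at 37 C; LiveBLAzer B/G FRET substrate, 2 h RT; fluorescence intensity read.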

A short description of experiment [19]: qHTS assay for small molecule activators of the p53 signaling pathway (AID 651743; active means well fitted activation curve with a large enough effect in the signal ratio, not every such curve was filed as active; the % refers to the signal ratio; further: % of control where 0% means no effect). The following applies: HCT-116 p53RE-bla, beta-lactamase FRET ratio, 16 h; activation: stronger effect = higher value. The gist of the method:
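Reporter: beta-lactamase driven by p53 response elements, stably integrated in HCT-116 cells. Cells seeded at 4,000/well, 5 h preincubation, compound (DMSO) 16 h at 37 C; B/G FRET substrate 2 h RT; fluorescence intensity read.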

Experiment [20] in a line: qHTS assay for small molecule activators of the nuclear factor-kappa B (NF-kB) signaling pathway (AID 651749; active means well fitted activation curve with a large enough effect in the signal ratio; the % refers to the signal ratio; further: % of control where 0% means no effect). The following applies: NF-kB-bla ME-180 cells, beta-lactamase FRET ratio, 16 h; activation: stronger effect = higher value. The gist of the method: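 NF-kB-bla ME-180 cells, 2,000/well; 23 nL compound or DMSO pinned; 16 hr, 37C/5% CO2; beta-lactamase FRET read-out.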
Experiment [21] is described as follows: qHTS assay for environmental chemicals that activate the Aryl hydrocarbon Receptor (AhR) signaling pathway (AID 651777). Further: % of control where 0% means no effect; nearly all actives have a fitted effect of over 15% in size. The conditions noted are these: 1A2-DRE human hepatoma cells, luciferase, 24 h; activation: stronger effect = higher value. The procedure, abridged:
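Luminescence (One-Glo, 30 min, room temperature) reports AhR-driven luciferase in stably transfected human hepatoma cells bearing DRE and CYP1A2 promoter. Cells (1,200/well) were treated with compound for 24 hr at 37 C in qHTS format.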

In experiment [22] the target is Peroxisome proliferator-activated receptor alpha (Homo sapiens) (UniProt Q07869). Nature of the experiment: qHTS assay for small molecule agonists of the peroxisome proliferator-activated receptor alpha (PPARalpha) signaling pathway (AID 651778). Further: % of control where 0% means no effect. The following applies: PathHunter PPARalpha complementation, chemiluminescence, 6 h; stronger effect = higher value. The procedure, abridged:
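Enzyme-fragment complementation assay in which ligand-bound PPARalpha translocates and forms an active enzyme that generates chemiluminescence. Cells were plated overnight, exposed to compound for 6 hr at 37 C, and then given detection reagent for 60 min at room temperature.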

A short description of experiment [23]: qHTS assay for small molecule agonists of the antioxidant response element (ARE) signaling pathway measured by Nrf2-dependant transcriptional activity - cell viability counter screen (AID 720653; active means well fitted curve in the direction sought with a large enough effect in the repeat runs; an effect the other way counts as inactive or inconclusive; further: on the % scale 0 is the no-effect control and ±100 the full control effect). The following applies: ARE-bla HepG2 viability, CellTiter-Glo ATP luminescence, 16 h; max response: stronger effect = lower value. The gist of the method: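 ARE-bla HepG2 cells treated with compounds for 16 h at 37C; this counter screen measures viability as intracellular ATP by CellTiter-Glo luminescence after 30 min at room temperature.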

Experiment [24] is described as follows: qHTS assay for cell viability of HEK293 cells (AID 743288). Further: on the % scale 0 is the no-effect control and ±100 the full control effect; nearly all actives have a fitted effect of over 50% in size. The following applies: ATP luminescence (CellTiter-Glo), 18 h; max response: stronger effect = lower value. The gist of the method: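 ATP luminescence (CellTiter-Glo) reports metabolically competent cell number after parental HEK293 cells, 2,000/well, were treated with DMSO-dissolved compounds for 18 h at 37 C; reagent incubation 30 min, room temperature.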

Experiment [25] can be described thus: qHTS assay for cell viability of the p53RE-bla HCT-116 cell line (AID 743292). Further: on the % scale 0 is the no-effect control and ±100 the full control effect; nearly all actives have a fitted effect of over 55% in size. The gist of the method: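 ATP-based luminescent viability (CellTiter-Glo, 30 min RT) after 16 h compound treatment at 37 C of p53RE-bla HCT-116 cells, seeded at 4,000 cells/well and rested 5 h before dosing.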
Experiment [26] is described as follows: HepG2 cells viability qHTS for Zika virus inhibitors (AID 1347168). Further: on the % scale 0 is the no-effect control and ±100 the full control effect. The gist of the method: as §1
In experiment [27] the target is Nuclear receptor subfamily 1 group I member 2 (Rattus norvegicus) (UniProt Q9R1A7). Put plainly: qHTS assay for small molecule activators of the rat pregnane X receptor (rPXR) signaling pathway (AID 651751; call rule not given here; further: 0% is about no effect). The following applies: rPXR reporter cells, luciferase (One-Glo), 24 h.

Results filed as inconclusive are left out. The source made the active and inactive calls. Unless noted, the call rests on the fitted dose curve; in most records, active means well fitted curve in the direction sought with a large enough effect; inconclusive means small, poorly fitted or top-dose-only effect, or another doubt; inactive means no such curve, though single readings can be large; an effect the other way counts as inactive or inconclusive.

2 compounds from PubChem BioAssay (NCATS) can be followed below.

Sequence of Peroxisome proliferator-activated receptor gamma (Homo sapiens) (P37231 whole entry, looked up): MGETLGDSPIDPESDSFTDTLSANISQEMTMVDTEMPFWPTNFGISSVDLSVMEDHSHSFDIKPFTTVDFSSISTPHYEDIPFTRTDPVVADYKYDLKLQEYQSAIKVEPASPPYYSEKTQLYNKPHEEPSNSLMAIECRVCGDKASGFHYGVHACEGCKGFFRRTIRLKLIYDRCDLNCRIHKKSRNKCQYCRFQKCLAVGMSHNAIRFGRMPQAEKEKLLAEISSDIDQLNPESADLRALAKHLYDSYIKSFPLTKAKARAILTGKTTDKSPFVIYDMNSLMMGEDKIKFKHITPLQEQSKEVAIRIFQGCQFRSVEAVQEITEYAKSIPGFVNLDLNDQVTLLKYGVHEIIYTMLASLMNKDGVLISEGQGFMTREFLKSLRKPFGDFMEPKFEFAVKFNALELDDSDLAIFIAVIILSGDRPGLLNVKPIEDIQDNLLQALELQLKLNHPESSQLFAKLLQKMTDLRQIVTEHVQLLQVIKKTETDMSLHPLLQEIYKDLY
Sequence of Furin (Homo sapiens) (P09958 whole entry, looked up): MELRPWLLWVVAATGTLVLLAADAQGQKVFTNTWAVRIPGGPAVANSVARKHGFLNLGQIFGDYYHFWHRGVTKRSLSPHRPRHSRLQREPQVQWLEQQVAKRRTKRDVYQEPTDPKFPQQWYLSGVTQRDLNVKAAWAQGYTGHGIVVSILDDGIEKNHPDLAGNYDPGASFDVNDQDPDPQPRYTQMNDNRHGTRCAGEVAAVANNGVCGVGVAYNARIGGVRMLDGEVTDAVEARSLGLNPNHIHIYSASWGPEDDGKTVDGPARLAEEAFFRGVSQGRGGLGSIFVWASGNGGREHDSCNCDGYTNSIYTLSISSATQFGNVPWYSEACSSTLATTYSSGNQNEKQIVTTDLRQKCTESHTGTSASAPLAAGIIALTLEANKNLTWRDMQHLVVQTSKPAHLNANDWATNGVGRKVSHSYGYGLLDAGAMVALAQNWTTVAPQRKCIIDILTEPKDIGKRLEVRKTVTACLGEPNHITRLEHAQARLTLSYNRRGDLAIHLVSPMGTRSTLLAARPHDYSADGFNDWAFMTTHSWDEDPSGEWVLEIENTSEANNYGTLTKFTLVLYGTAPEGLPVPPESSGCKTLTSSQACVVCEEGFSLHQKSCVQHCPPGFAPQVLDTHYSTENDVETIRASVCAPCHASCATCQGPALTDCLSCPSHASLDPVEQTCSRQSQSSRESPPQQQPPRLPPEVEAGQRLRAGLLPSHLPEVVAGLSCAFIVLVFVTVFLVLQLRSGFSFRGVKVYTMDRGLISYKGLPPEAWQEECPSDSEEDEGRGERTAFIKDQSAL
Sequence of Retinoic acid receptor RXR-alpha (Homo sapiens) (P19793 whole entry, looked up): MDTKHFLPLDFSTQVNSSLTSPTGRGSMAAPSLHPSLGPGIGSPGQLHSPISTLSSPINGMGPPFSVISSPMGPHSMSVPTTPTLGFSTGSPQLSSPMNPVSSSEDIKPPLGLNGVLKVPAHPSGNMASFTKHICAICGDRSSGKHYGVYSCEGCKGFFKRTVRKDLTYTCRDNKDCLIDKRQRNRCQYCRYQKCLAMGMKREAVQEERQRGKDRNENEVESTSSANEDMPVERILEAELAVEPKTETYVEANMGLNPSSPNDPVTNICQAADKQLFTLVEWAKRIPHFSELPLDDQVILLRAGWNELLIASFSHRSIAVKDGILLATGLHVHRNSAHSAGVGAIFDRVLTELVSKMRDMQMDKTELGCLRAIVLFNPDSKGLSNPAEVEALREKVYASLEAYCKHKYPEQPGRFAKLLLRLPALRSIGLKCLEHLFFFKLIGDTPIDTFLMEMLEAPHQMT
Sequence of Vitamin D3 receptor (Homo sapiens) (P11473 whole entry, looked up): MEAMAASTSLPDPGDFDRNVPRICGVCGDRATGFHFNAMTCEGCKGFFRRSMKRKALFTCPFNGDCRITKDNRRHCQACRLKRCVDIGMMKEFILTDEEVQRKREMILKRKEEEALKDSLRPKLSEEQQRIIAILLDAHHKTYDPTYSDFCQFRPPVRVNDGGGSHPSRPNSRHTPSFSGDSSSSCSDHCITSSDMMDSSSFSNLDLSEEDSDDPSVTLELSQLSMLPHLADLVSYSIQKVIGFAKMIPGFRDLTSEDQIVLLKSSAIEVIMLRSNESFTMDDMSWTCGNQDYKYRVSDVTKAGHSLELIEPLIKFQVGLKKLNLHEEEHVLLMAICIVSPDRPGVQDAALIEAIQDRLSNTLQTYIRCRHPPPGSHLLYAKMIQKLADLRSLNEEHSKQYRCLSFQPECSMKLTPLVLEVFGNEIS
Sequence of Nuclear receptor subfamily 1 group I member 2 (Rattus norvegicus) (Q9R1A7 whole entry, looked up): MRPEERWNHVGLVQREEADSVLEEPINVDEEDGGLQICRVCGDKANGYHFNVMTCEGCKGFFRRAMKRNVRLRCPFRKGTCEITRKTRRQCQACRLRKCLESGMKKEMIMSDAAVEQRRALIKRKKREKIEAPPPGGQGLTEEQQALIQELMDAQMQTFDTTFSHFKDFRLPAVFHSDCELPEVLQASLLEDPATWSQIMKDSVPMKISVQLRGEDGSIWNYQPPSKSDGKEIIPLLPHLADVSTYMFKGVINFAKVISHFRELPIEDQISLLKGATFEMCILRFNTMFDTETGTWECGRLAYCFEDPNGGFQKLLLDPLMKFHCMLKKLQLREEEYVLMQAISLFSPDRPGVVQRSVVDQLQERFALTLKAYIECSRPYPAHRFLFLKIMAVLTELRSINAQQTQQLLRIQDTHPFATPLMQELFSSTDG
Sequence of Cytochrome P450 3A4 (Homo sapiens) (P08684 whole entry, looked up): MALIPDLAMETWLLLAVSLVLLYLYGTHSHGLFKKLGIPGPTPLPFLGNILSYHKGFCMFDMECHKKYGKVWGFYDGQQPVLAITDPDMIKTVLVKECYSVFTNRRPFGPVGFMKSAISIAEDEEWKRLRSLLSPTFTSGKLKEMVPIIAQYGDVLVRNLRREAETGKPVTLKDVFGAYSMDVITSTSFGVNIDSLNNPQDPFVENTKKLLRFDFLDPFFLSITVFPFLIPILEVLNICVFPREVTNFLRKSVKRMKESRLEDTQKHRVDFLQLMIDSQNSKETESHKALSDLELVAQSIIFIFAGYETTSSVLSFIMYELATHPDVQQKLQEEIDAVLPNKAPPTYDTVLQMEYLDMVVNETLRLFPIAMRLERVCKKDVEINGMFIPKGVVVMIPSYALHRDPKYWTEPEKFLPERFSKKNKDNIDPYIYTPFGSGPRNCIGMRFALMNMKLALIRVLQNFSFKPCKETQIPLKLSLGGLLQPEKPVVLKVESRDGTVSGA
Sequence of Peroxisome proliferator-activated receptor alpha (Homo sapiens) (Q07869 whole entry, looked up, the tested form may be a part): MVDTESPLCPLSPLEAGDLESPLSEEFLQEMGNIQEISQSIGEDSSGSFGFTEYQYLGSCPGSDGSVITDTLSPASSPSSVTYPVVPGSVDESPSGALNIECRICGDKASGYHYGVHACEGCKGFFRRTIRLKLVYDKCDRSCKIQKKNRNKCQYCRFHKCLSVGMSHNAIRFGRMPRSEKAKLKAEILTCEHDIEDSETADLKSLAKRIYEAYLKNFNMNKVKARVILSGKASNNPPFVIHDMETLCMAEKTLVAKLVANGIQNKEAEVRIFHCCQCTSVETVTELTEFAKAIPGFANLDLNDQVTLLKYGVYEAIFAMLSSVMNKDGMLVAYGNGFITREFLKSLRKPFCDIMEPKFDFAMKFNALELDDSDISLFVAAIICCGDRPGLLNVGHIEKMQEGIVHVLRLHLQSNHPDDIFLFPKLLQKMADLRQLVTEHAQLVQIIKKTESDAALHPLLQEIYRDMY
Sequence of Thyroid hormone receptor beta (Homo sapiens) (P10828 whole entry, looked up): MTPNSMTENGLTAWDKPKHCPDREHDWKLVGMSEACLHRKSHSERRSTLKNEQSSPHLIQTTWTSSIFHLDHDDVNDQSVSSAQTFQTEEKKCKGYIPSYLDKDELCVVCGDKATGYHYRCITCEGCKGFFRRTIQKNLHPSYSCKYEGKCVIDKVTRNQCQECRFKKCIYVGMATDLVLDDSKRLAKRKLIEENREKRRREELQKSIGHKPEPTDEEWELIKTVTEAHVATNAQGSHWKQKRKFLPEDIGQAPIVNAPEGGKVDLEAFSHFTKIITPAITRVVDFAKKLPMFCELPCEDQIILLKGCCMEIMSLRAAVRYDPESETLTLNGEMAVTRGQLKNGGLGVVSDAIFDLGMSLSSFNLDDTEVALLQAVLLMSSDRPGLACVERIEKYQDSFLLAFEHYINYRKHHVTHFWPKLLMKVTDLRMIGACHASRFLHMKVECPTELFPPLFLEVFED
Sequence of Estrogen receptor (Homo sapiens) (P03372 whole entry, looked up): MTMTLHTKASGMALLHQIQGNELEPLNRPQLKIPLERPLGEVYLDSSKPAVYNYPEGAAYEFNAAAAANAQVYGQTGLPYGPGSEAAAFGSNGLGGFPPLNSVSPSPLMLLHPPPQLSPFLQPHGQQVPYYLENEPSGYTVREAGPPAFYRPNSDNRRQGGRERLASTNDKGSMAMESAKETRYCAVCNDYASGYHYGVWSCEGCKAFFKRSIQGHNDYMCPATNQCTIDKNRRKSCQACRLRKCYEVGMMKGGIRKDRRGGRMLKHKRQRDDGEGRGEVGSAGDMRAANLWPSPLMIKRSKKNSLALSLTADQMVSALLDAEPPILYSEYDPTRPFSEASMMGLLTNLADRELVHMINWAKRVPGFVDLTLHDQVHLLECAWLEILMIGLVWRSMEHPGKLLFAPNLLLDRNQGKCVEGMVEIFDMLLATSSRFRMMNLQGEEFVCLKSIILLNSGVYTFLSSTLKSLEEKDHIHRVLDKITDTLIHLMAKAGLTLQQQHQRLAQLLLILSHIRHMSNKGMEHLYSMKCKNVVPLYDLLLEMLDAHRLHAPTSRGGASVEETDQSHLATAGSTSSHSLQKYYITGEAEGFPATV

As for `COC1C(O)C(C)O[C@@H](OC2CC[C@@]3(C)C4CC[C@]5(C)C(C6=CC(=O)OC6)CC[C@@]5(O)C4CC[C@@H]3C2)C1O` (stereo partly drawn), the Potency entry in [1], in experiment [3], in [4] and in [6] was “inactive” throughout. The activity change, negative = inhibition in [2] (at 57.5 µM (top of the series)) was 8.72% (inactive). The max response in [2] (measured here: cell count channel max response) was found to be 8.32%; in experiment [2] (measured here: lipid channel max response), 14.8%. Further, the result in experiment [5] was inactive. Moreover, the Potency in experiment [7] is 65.8 nM (active).
As for `CC(C)OC(=O)Nc1ccccc1`, the Potency entry in experiment [8], in experiment [10], in [12], in experiment [15], in experiment [18] and in experiment [4] was “inactive” throughout. The Potency entry in experiment [6], in [26] and in [7] was “inactive” each time. In addition, the result in experiment [9], in [11], in experiment [14], in [25] and in experiment [5] was inactive. For the same compound, the max response in experiment [13] was -15.4%; in experiment [16] it was -6.41%; in experiment [17], -6.43% (inactive); in [22] it was -0.246% (inactive); in experiment [23], -3.27% (inactive); in experiment [24] it was -1.53% (inactive). Further, in experiment [27], the max response is 10.9% (inactive). Moreover, the activation in [19] was -1.81% (inactive); in [20], 0.27% (inactive); in [21] it was 12.4% (inactive).
